Test results reported in PubChem BioAssay (NCI).
The panel holds about 83,000 compounds, 20% with a hit somewhere; the sample as a whole holds those more often.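 Activity criterion: percent growth below 10, measured after cells in 96-well plates were exposed to a single compound concentration for 48 hours.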 Unmarked numbers belong to inactive results. Calls of active or inactive are those of the source.

These molecules were tested on HL-60(TB) leukemia (assay: NCI-60 one-dose screen, 48 h (100 = growth as untreated, 0 = no growth, -100 = all killed)). Conditions: 10 µM unless noted.

| Compound | growth |
| --- | --- |
| O=C(N/N=C/c1cccc([N+](=O)[O-])c1)c1ccc(Br)o1 | 103% |
| COc1ccc(C(O)c2cc3c(N)c(C(=O)Nc4cccc(Cl)c4)sc3nc2C)cc1 (stereo not given) | 0.332% (active) |
| COc1cc2ncnc(Nc3ccc(C(=O)/C=C/c4ccc(C(F)(F)F)cc4F)cc3)c2cc1OC | 85.9% |
| Cc1ccc2nc(NC(=O)CSc3nc(-c4ccccc4)c(C#N)c4nnnn34)sc2c1 | 99.5% |
| Cc1cccc(C)c1NC(=O)c1sc2nc3c(cc2c1N)C(=O)CCC3 | 104% |
| CCCOc1ccc2c(c1)CC[C@@H]1[C@@H]2CC[C@@]2(C)[C@H]1CC[C@]2(C)O | 78.8% |
| COc1cc2nc(NC3CCCC3)nc(NC3CCN(C(C)C)CC3)c2cc1OC | 88.7% |
| C/C(=C\CCc1ccoc1)CC/C=C(\C)CCCNc1ccc(F)cc1 | 9.6% (active) |
| Cc1c(C(=O)OCCCCOC(=O)c2c(C)n(C)c3scc[n+]23)[n+]2ccsc2n1C | 87.1% |
| COc1ccc(NC(=S)/N=c2\oc3c(OC)cccc3cc2-c2cc3ccccc3[nH]2)cc1 | 93.1% |
| CCC(CCC(C)C1CCC2C3CC=C4CC(O)CCC4(C)C3CCC12C)C(C)C (stereo not given) (tested in a mixture with another compound) | 82.5% |
| CCCCCCCC(=O)SCC/C=C/[C@@H]1CC(=O)NCc2cccc(n2)C2=N[C@@](C)(CS2)C(=O)N[C@@H](C(C)C)C(=O)N1 | 24.7% |
| CC1(C)Cc2c(Br)c(Br)c(Br)c(OCC(O)CN3CCOCC3)c2O1 (stereo not given) | -34.1% (active) |
| COC1=CC(c2ccc[nH]2)=N/C1=C\c1[nH]c(C)c(C(=O)CCCCC(=O)Nc2ccccc2)c1C | 74.9% |
| C#CCOc1ccc2ncnc(NCc3cccc(NC(=O)CCl)c3)c2c1 | 19.5% [8.25 µM] |
| O=c1oc2ccc(Cl)cc2c(=O)n1-c1ccc(Cl)cc1F | -44.5% (active) |
| COc1ccc(-c2n/c(=C\c3c(O)[nH]c4ccccc34)cc3c2=Nc2ccccc2-3)cc1 | -19.1% (active) |
| Cc1nc(Nc2ccc(NC(=S)Nc3ccccc3)cc2)c2ccccc2n1 | 86.4% |

| Compound | growth |
| --- | --- |
| COc1cc(C2CC(=O)Nc3c2ccc2ccccc32)cc(Br)c1OC (stereo not given) | -15.2% (active) |
| CCCCCCCCCCCCCCCCCC1=NCCN1CCOC1=C(Cl)C(=O)c2ccccc2C1=O | 70.1% |
| Cc1ccc2c(c1)=C/C(=C\c1cc(-c3ccccc3)oc1O)C(=O)N=2 | 98% |
| CCN(CC)CCC(CNc1ccnc2cc(Cl)ccc12)c1ccccc1 (stereo not given) | 58.5% |
| CCC(CC)n1c(C)cc(=O)n1C(CC)CC | 88% |
| O=C1C(Nc2ccc(Cl)cc2)=C(I)C(=O)c2ncccc21 | -45.8% (active) |
| Clc1cccc(C2Cc3cnccc3-c3[nH]c4ccncc4c32)c1 (stereo not given) | 25.3% |
| N#Cc1c(-c2ccccc2)c(C#N)c2c(C#N)c(N)nn2c1N | -17.2% (active) |
| CC(C)=CC[C@@H]1CC2(CC=C(C)C)C(=O)C(OC3(C(=O)c4ccccc4)C(=O)C4(CC=C(C)C)C[C@@H](CC=C(C)C)C(C)(C)C(CC=C(C)C)(C4=O)C3=O)(C(=O)c3ccccc3)C(=O)C(CC=C(C)C)(C2=O)C1(C)C (stereo not given in full) | -47.7% (active) |
| CC(C)CCC[C@@H](C)[C@H]1CC[C@H]2[C@@H]3CC=C4c5sc(Nc6cc(C(F)(F)F)cc(C(F)(F)F)c6)nc5CC[C@]4(C)[C@H]3CC[C@]12C | 101% |
| CCc1ccc2c(c1)N(CCO)C1=C(C(=O)OC1)C2c1cccc(Cl)c1 (stereo not given) | -19.4% (active) |
| Cl.Fc1c[c-]c(-c2ccccn2)c(F)c1.[Pt].c1ccc([PH+](CC[PH+](c2ccccc2)c2ccccc2)c2ccccc2)cc1 | -29.2% (active) |
| COc1ccc(C(=O)c2cc(F)c(F)c(OC)c2F)cc1OC(=O)CCl | 11.7% |
| Clc1ncn[nH]1 | 103% |
| C=C(C)[C@@H]1CC[C@]2(C(=O)O)CC[C@]3(C)[C@H](CC[C@@H]4[C@@]5(C)C[C@@H](CC#Cc6ccc(Cl)cc6)C(=O)C(C)(C)[C@@H]5CC[C@]43C)[C@@H]12 | 22.2% |
| Cc1cc(=O)oc2cc(OCc3cn(CC(O)CO)nn3)ccc12 (stereo not given) | 110% |
| Oc1ccc(C(c2ccc(O)cc2)c2ccc(Cl)cn2)cc1 | 101% |
